# IDE exosite inh: exo-site inhibitors of human insulin-degrading enzyme; P14735; purified IDE, FL-6b probe fluorescence polarization; active compounds read low; z-score at 20 µM; hit rate 6.3% among 17,000; AID 1259349;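 active = z-score of -3 or lower, meaning strong loss of probe binding signal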;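 also: His-tagged human IDE residues 42-1019 made in E. coli with 30 nM FL-6b probe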
# Target sequence (P14735 42-1019 limits assumed): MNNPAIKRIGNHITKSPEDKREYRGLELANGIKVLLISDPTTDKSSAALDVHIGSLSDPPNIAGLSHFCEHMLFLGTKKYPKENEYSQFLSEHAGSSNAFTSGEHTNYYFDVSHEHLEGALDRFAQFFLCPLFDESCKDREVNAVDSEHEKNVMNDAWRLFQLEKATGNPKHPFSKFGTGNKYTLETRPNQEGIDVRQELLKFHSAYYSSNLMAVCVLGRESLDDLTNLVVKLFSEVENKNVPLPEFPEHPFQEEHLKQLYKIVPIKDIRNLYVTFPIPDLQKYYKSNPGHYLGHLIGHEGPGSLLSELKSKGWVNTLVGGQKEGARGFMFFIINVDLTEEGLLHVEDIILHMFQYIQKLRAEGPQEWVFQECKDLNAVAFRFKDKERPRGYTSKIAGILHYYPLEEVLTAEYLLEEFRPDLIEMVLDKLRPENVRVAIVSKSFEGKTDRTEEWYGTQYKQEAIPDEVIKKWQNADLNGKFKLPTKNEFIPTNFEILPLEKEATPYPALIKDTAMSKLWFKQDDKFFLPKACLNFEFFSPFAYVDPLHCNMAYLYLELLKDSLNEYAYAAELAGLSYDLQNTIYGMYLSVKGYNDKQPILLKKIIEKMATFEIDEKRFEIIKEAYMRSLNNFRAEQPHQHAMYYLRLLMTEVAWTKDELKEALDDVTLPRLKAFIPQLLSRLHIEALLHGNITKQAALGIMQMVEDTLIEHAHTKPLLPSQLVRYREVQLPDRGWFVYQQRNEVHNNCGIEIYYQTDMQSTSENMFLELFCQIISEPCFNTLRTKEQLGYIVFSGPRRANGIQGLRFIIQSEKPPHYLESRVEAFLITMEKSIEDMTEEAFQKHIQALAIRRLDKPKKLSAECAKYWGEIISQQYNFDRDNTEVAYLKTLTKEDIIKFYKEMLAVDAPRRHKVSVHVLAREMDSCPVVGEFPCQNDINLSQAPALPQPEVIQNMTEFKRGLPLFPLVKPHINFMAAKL
# A number is an active result; - = inactive. This is one part of a sample in which hits are shown more often than they occur.
SMILES,IDE exosite inh
Cc1ccc(-c2ccc([C@@H]3[C@H](CO)N4C(=O)CN(C(=O)CN5CCOCC5)C[C@@H]34)cc2)cc1,-
COc1ccccc1-c1ccccc1[C@H]1[C@H](C#N)N(C(=O)C2CC2)[C@H]1CO,-
COCCNC(=O)C[C@@H]1CC[C@H]2[C@@H](COC[C@H](O)CN2Cc2ccc(Cl)c(Cl)c2)O1,-
CC(=O)N1[C@H](CO)[C@H](c2ccccc2)C12CN(S(=O)(=O)c1ccccc1)C2,-
COc1ccc(-c2ccccc2[C@H]2[C@@H](C#N)N(C(=O)C3CC3)[C@H]2CO)cc1,-
Cc1cccc(-c2ccc([C@@H]3[C@@H](CO)N4CCCCN(Cc5ccncc5)C[C@H]34)cc2)c1,-5.02
O=C(Nc1ccccc1Cl)N1C[C@@H]2[C@H](c3ccccc31)[C@@H](CO)N2C(=O)c1cccnc1,-
CN(C)C(=O)c1ccc(-c2ccc([C@@H]3[C@@H](CO)N(C(=O)C4CCOCC4)[C@H]3C#N)cc2)cc1,-
O=C(c1cccnc1)N1CCCCN2[C@H](C1)[C@@H](c1ccc(C#Cc3cccnc3)cc1)[C@@H]2CO,-
CCC(=O)N1CC2(C1)[C@@H](c1ccc(-c3ccccc3C)cc1)[C@@H](CO)N2C(=O)CC,-
CCCC#Cc1ccc([C@@H]2[C@H](CO)N3CCCCN(S(=O)(=O)CC)C[C@@H]23)cc1,-3.04
O=C(C[C@H]1CC[C@@H]2[C@H](COC[C@H](O)CN2S(=O)(=O)c2cccc(F)c2)O1)NCc1ccncn1,-
CCCC#Cc1ccc([C@H]2[C@H](CO)N3CCCCN(C(=O)NC4CCCC4)C[C@@H]23)cc1,-8.2
N#C[C@@H]1[C@@H](c2ccc(C3=CCCC3)cc2)[C@@H](CO)N1c1nc(-c2ccccc2)cs1,-
Cc1ccc(-c2ccc([C@H]3[C@H]4CN(S(=O)(=O)c5ccccc5C)CCCCN4[C@H]3CO)cc2)cc1,-
CC(C)(O)C#Cc1ccc([C@@H]2[C@@H](CO)N3CCCCN(C(=O)c4cccnc4)C[C@H]23)cc1,-
COc1ccc(-c2ccc([C@H]3[C@@H](CO)N4C(=O)CN(Cc5ccc(C)cc5)C[C@@H]34)cc2)cc1,-
CC(C)NC(=O)N1CCCCN2[C@H](CO)[C@H](c3ccc(C4=CCCC4)cc3)[C@@H]2C1,-
OC[C@H]1[C@H](c2ccc(-c3ccccc3)cc2)[C@H]2CN(Cc3ccccn3)CCCCN21,-
CCS(=O)(=O)Nc1ccc2c(c1)C(=O)N(C)[C@@H]1CC[C@H](CC(=O)NC3CCCCC3)O[C@@H]1CO2,-
CC(C)(O)C#Cc1ccc([C@H]2[C@@H](CO)N3CCCCN(C(=O)c4cccc(F)c4)C[C@@H]23)cc1,-
N#Cc1ccc(-c2ccc([C@H]3[C@@H](CO)N4C(=O)CN(C(=O)C5CCC5)C[C@@H]34)cc2)cc1,-
CCS(=O)(=O)N1CC(=O)N2[C@H](C1)[C@@H](c1ccc(C#Cc3cccc(F)c3)cc1)[C@@H]2CO,-
C[C@@H]1CN([C@H](C)CO)C(=O)c2ccccc2-c2ccccc2CO[C@@H]1CN(C)C(=O)Nc1ccnc(N2CCOCC2)c1,-
CC(C)NC(=O)N1CCCCN2[C@H](CO)[C@@H](c3ccc(C#CC4CC4)cc3)[C@H]2C1,-
SMILES,IDE exosite inh
COc1cccc(-c2ccc(C3[C@@H]4CN(C(=O)c5ccc(F)cc5)C[C@H]3N4)cc2)c1 (stereo partly drawn),-
CN(C)CC(=O)N1CCCCN2[C@@H](CO)[C@@H](c3ccc(-c4cncnc4)cc3)[C@@H]2C1,-
O=C(Nc1ccccc1)N1CC(=O)N2[C@H](CO)[C@H](c3ccc(C#CC4CCCCC4)cc3)[C@@H]2C1,-
COC(=O)c1ccc(CN2CC(=O)N3[C@H](C2)[C@H](c2ccc(Br)cc2)[C@@H]3CO)cc1,-
COc1ccccc1-c1ccc(C2[C@H]3CNC[C@@H]2N3Cc2cc(-c3ccccc3)on2)cc1 (stereo partly drawn),-
COc1cccc(-c2ccc([C@@H]3[C@H]4CN(C(=O)CN5CCOCC5)CC(=O)N4[C@H]3CO)cc2)c1,-5.53
CCCC#Cc1ccc([C@@H]2[C@H](CO)N3C(=O)CN(C(=O)Nc4ccccc4)C[C@@H]23)cc1,-
COc1cccc(C#Cc2ccc([C@H]3[C@H](CO)N4C(=O)CN(C(C)=O)C[C@@H]34)cc2)c1,-5.36
COc1ccc(C#Cc2ccc([C@H]3[C@H]4CN(C(=O)Nc5ccccc5F)CC(=O)N4[C@H]3CO)cc2)cc1,-
CCCC#Cc1ccc([C@@H]2[C@@H](CO)N3CCCCN(CC4CCOCC4)C[C@H]23)cc1,-
COc1ccc(-c2ccccc2[C@H]2[C@@H](C#N)N(C(=O)NC3CCCCC3)[C@H]2CO)cc1,-
COc1cccc(-c2ccc([C@@H]3[C@H]4CN(C(=O)c5ccncc5)CC(=O)N4[C@H]3CO)cc2)c1,-10.8
COc1ccccc1-c1ccc([C@H]2[C@H](CO)N3CCCCN(C(=O)c4cccnc4)C[C@@H]23)cc1,-
CC(C)NC(=O)N1CCCCN2[C@H](C1)[C@H](c1ccc(C#C[C@H](C)O)cc1)[C@@H]2CO,-
COc1ccccc1C#Cc1ccc([C@@H]2[C@@H](C#N)N(C(=O)C3CC3)[C@@H]2CO)cc1,-6.45
CC(C)(O)C#Cc1ccc([C@@H]2[C@@H](CO)N3CCCCN(C(=O)c4cccc(F)c4)C[C@@H]23)cc1,-

# Assay outcomes: PubChem, Broad Institute
